# According to PubChem BioAssay AID624297 (National Center for Advancing Translational Sciences (NCATS), 2012):
# Out of some 340,000 compounds screened, about 6,200 (1.8%) were called active. Another 10% or so got no clear call; they are omitted. The list comes from a sample in which actives are over-represented; it also holds similar structures and randomly drawn compounds. A number with no mark means an inactive call. The call rests on the fitted dose curve; in most records, active means well fitted activation curve with a large enough effect; inconclusive means small, poorly fitted or top-dose-only effect; inactive means no such curve, though single readings can be large or run the other way.
# Test: A quantitative high throughput screen for small molecules that induce DNA re-replication in SW480 colon adenocarcinoma cells. Further: nearly all actives have a fitted effect of over 55% in size. On re-replication activation: % of control where 0% means no effect.
# Details: Hoechst DNA content imaging, 48 h; series mostly up to 46.1 µM; re-replication activation: at the top concentration
# Outline: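 DNA re-replication was detected as more nuclei of elevated Hoechst intensity after 48 hr exposure to compound (23 nL pinned per well of 250 cells).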
# Potency means the concentration at half of the fitted maximal effect.
Compound,re-replication activation,Potency
COc1cccc(NC(=O)COc2cccnc2[N+](=O)[O-])c1,3.79%,–
Oc1ccccc1C1=NN(c2ccccc2)C(c2ccccc2)C1 (stereo not given),–,8.2 µM (active)
Cc1cccn2c(=O)c3cc(C(=O)NCCN4CCOCC4)c(=N)n(Cc4cccnc4)c3nc12,–,4.11 µM (active)
Cc1ccc(-c2nn(-c3ccc(F)cc3)cc2C(=O)NCC(c2cccs2)N2CCOCC2)cc1 (stereo not given),–,23.1 µM (active)
O=C(CN1C(=O)NC2(CCCC2)C1=O)Nc1cc(C(F)(F)F)ccc1N1CCOCC1,-2.75%,–
COC(=O)C1=C(C)NC(=O)CC1c1ccccc1OC (stereo not given),1.66%,–
COCC(C)n1c(SCC(=O)NC2CCCCC2C)nc2ccccc2c1=O (stereo not given),3.05%,–
COc1ccc(CNCCCn2cnc3c(OCc4ccccc4)ncnc32)cc1,-0.249%,–
O=C1OCCN1C(=O)[C@H]1[C@H](c2ccc(F)cc2)C(c2ccccc2)=NN1c1ccc(Br)cc1,–,9.2 µM (active)
O=S(=O)(NCc1ccc(Cl)cc1Cl)c1cccs1,0.858%,–
CCOc1ccc(S(=O)(=O)Nc2ccc(OC)nc2)cc1,2.32%,–
CCCCOc1ccc(C(=O)NN2CCN(C)CC2)cc1,3.08%,–
C=CCn1c(SCc2ccccc2)nc2c1c(=O)[nH]c(=O)n2C,3.01%,–
O=C(N/N=C/c1cccc(O)c1)c1cc2c(ccc3ccccc32)o1,7.96%,–
O=C(NNC(=O)c1ccc2ccccc2c1)c1ccc(Cl)cc1,0.538%,–
Cc1cc(C)nc(NC(=O)Nc2ccccc2C(F)(F)F)n1,–,16.4 µM (active)
CCOC(=O)CC(=O)CSc1nc(-c2ccccc2)cc(-c2ccc(Cl)cc2)c1C#N,–,20.6 µM (active)
CCC(=O)Nc1ccc2nc(C)n(Cc3ccccc3Cl)c(=O)c2c1,-2.2%,–
O=C1/C(=C\c2ccc([N+](=O)[O-])cc2)CS(=O)(=O)C/C1=C/c1ccc([N+](=O)[O-])cc1,–,4.11 µM (active)
CN(C)C(=O)CCc1ccc2c3c([nH]c2c1)[C@]1(C)[C@@H](C(=O)N2CCOCC2)C[C@H](CC(=O)NCCc2ccccn2)C(=O)N1CC3,2.59%,–
COc1ccc2c(c1)c(=Cc1ccc(N(C)C)cc1)c1cc(-c3ccccc3)[n+](C)n12,-3.87%,–
Cc1cc(C)nc(N/N=C/c2c(C)oc3ccccc23)n1,4.88%,–
COc1ccc(C2=Nn3c(nnc3-c3ccccc3OC)SC2)cc1OC1CCCC1,–,2.31 µM (active)
COc1ccc(C(=O)N2CC3(C)CC2CC(C)(C)C3)cc1OC (stereo not given),27.6%,–

Compound,re-replication activation,Potency
Cc1ccnc(NC(=O)c2ccoc2C)c1,1.1%,–
C[n+]1cccc(C(=O)O)c1,-9.96%,–
O=S(=O)(O)c1cc2onnc2c2ccccc12,-4.34%,–
O=C(/C=C/c1ccc(N2CCOCC2)cc1)c1ccccc1,-2.13%,–
COc1cccc(OC)c1C(=O)Nc1sc2c(c1C(N)=O)CCCC2,119%,–
Cc1ccc(C(=O)NNC(=O)c2ccc3c(c2)OCCO3)cc1,-4.97%,–
CC(C)(C)C1CCC(=NNC(=O)c2cc(-c3ccccc3)n[nH]2)CC1 (stereo not given),13.8%,–
CCc1nc(C)cn1S(=O)(=O)c1cc([N+](=O)[O-])ccc1Cl,–,4.11 µM (active)
O=C(COc1ccc([N+](=O)[O-])cc1Cl)Nc1ccc2[nH]c(=O)[nH]c2c1,-3.8%,–
Cc1ccc2c(c1)C1C[N+](C)(CC(=O)c3ccccc3)CCC1N2C(=O)c1ccccc1Cl (stereo not given),-5.17%,–
O=C(N/N=C/c1c[nH]c2ccccc12)c1ccccc1O,-1.5%,–
CCCn1nc(NS(=O)(=O)c2ccc(F)cc2)c2cc3ccccc3nc21,-3.49%,–
COc1ccc(C(=O)COC(=O)c2c(C)noc2C)cc1Cl,-8.23%,–
Cc1ccc(S(=O)(=O)n2oc(=O)c(C3CCCCC3)c2N)cc1,0.714%,–
CCOC(=O)C1=C(C)c2ccccc2OC1C(=O)OCC (stereo not given),1.25%,–
Cc1cc(C)nc(N/N=C/c2ccc([N+](=O)[O-])o2)n1,6.52%,–
CCOc1cc(NC(=O)c2ccccc2C(=O)O)c(OCC)cc1NC(=O)c1ccccc1F,6.97%,–
Cc1ccccc1N1CCN(C(=O)c2cccnc2)CC1,16.6%,–
CCCC(CNC(=O)COC(=O)C1=NNC(=O)CC1)c1ccc(Cl)cc1Cl (stereo not given),-6.55%,–
Cc1ccc(C2CC(=O)NC(SCC(=O)OCc3ccccc3)=C2C#N)o1 (stereo not given),3.01%,–
Nc1nnc2c(C(F)(F)F)nc3ccccc3n12,6.87%,–
CCc1ccc(C(CNc2nc(C(F)(F)F)nc3ccccc23)N(C)C)cc1 (stereo not given),–,20.6 µM (active)
Cc1ccc(NC(=O)c2csc3c2CCCC3)cc1,-1.8%,–
CCOC(=O)c1ccccc1OC(=O)Oc1ccccc1C(=O)OCC,-5.07%,–

Compound,re-replication activation,Potency
O=C(COC(=O)Cc1ccc([N+](=O)[O-])cc1)NC1CCCCCC1,-5.69%,–
CCNc1nc(NCC)nc(N/N=C/c2ccc(O)c(OC)c2)n1,-6.79%,–
CC(=O)Nc1ccc(Nc2nc3c(S(=O)(=O)c4ccc(C)c(C)c4)nnn3c3ccccc23)cc1,–,18.4 µM (active)
C[C@@H]1NS(=O)(=O)c2cc(Cl)ccc2O[C@@H]1c1ccccc1,7.03%,–
CC(OC(=O)c1cc2ccccc2[nH]1)C(=O)N(C)c1ccccc1 (stereo not given),4.01%,–
C[C@@H]1CN([C@@H](C)CO)C(=O)c2cc(NC(=O)C3CC3)ccc2O[C@H]1CN(C)C,-5.73%,–
Cn1ccc(NC(=O)Nc2ccc(Cl)cc2)n1,9.96%,–
O=[N+]([O-])c1ccc(N2CCOCC2)cc1,-3.05%,–
O=C(O)c1ccc(Cn2cnc3c(=S)nc[nH]c32)cc1,-1.18%,–
COc1ccc(C(=O)N(C)Cc2ccc(OC)c(OC)c2OC)cc1S(=O)(=O)N1CCOCC1,-16.5%,–
Cc1ccnc(NC(=O)C2CCN(S(=O)(=O)c3c(C)c(C)cc(C)c3C)CC2)c1,–,16.4 µM (active)
O=C(Cc1ccc(Br)cc1)N1CCN(c2ccccn2)CC1,0.92%,–
COc1ccc(/C=C2\CCc3ccccc3C2=O)c(OC)c1OC,3.39%,–
CC1O[C@@H](OC2C(O)C(C)O[C@H](OC(=O)[C@]34CCC(C)(C)C[C@H]3C3=CCC5[C@@]6(C)CC(O)C(O[C@@H]7OC(CO)C(O)[C@@H](O)[C@@H]7O)[C@@](C)(C(=O)O)C6CC[C@@]5(C)[C@]3(CO)CC4)C2O[C@H]2OC(C)[C@@H](O[C@@H]3OCC(O[C@@H]4OC(CO)C(O)[C@H](O)C4O)[C@@H](O)[C@@H]3O)[C@H](O)C2O)C(O)C(O)C1O (stereo not given in full),-10.5%,–
CN(C)c1ccc(Nc2c3c4c(cccc4n(C)c2=O)C(=O)c2ccccc2-3)cc1,–,7.31 µM (active)
COc1ccc(-c2c(C)cc3oc(=O)cc(-c4ccccc4)c3c2C)cc1F,40.3%,–
Cc1ccc(-n2c(O)c(C=Nc3ccc(S(=O)(=O)Nc4ncccn4)cc3)c3ccccc3c2=O)cc1C,-2.11%,–
COc1ccc(C2CC(c3cccs3)=NN2C(=O)CCC(=O)O)cc1OC (stereo not given),8.15%,–
COc1ccc(-c2cc(-c3ccc(N)cc3)nc(N)c2C#N)cc1OC,–,23.1 µM (active)
O=C(Nc1nnc(Cc2ccc(Cl)cc2)s1)c1ccncc1,-27.9%,–
C#CCOCCOCCOCCNc1nc(N2CCOCC2)nc(N2CCN(C(=O)[C@H](Cc3ccc(O)cc3)n3cc(CCO)nn3)CC2)n1,-5.18%,–
Cc1ccsc1C(=O)OCC(=O)NCCc1ccccc1,1.54%,–
